The source of these data is PubChem BioAssay.

Molecules are shown by their SMILES. Values without a mark were called inactive. The rule behind the calls is not given here.

In the test the test system is Aerobactin synthetase IucA (Klebsiella pneumoniae hvKP1). The test is described as follows: Biochemical IucA enzyme inhibition primary screen of the Spectrum library (AID 1346200).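 Note: 100% = wells without compound and 0% = wells lacking enzyme.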 The following applies: malachite green pyrophosphate, A620, at 8 µM, hits give low values.
With `Cc1cc(O)c(C=O)c2c1C(=O)Oc1c(C)c(O)c3c(c1O2)C(O)OC3=O` (stereo not given), the activity remaining is 113%. In the case of `C[C@]12CCC3c4ccc(OC(=O)c5ccccc5)cc4CCC3C1CCC2=O` (stereo not given in full) it was 116%; in that of `CCCC(=O)O[C@]1(C(=O)CO)CCC2[C@@H]3CCC4=CC(=O)CC[C@]4(C)C3[C@@H](O)C[C@@]21C` (stereo not given in full), 79%; in that of `CCCCCCCCCCCCCCCCOP(=O)([O-])OCC[N+](C)(C)C`, 128%. On to `C/C=C(/C)C(=O)O[C@H]1CC[C@@]2(C)[C@@H]3CC[C@H]4[C@]5(O)C[C@H](O)[C@@]6(O)[C@@H](CN7C[C@@H](C)CC[C@H]7[C@@]6(C)O)[C@]5(O)C[C@@]42OC13O`, for which the activity remaining was 103%. As to `COc1c2occc2cc2ccc(=O)oc12`, the activity remaining is 124%. The result for `CC(=O)Oc1c(-c2ccccc2)oc2c(CC=C(C)C)c3c(c(OC(C)=O)c2c1=O)C=CC(C)(C)O3` reads 98.4%. On to `O=C(O[C@@H]1Cc2c(O)cc(O)cc2O[C@@H]1c1cc(O)c(O)c(O)c1-c1c([C@H]2Oc3cc(O)cc(O)c3C[C@H]2O)cc(O)c(O)c1O)c1cc(O)c(O)c(O)c1`, for which the activity remaining is 119%. As to `C[C@H](CCC(=O)O)[C@H]1CCC2C3C(=O)CC4CC(=O)CC[C@]4(C)C3CC(=O)[C@@]21C` (stereo not given in full), the activity remaining is 122%. Take `Oc1ccc(Cl)c2cccnc12`: the activity remaining is 121%.

Regarding `Nc1ccc(S(=O)(=O)Nc2ccccn2)cc1`, the activity remaining was 97.8%. Turning to `O=C(/C=C(\O)c1ccccc1)c1ccccc1O`, the activity remaining is 120%. Turning to `CC(C(=O)O)c1cccc(Oc2ccccc2)c1` (stereo not given), the activity remaining was 118%. Take `CC1(C)C2CC[C@]3(C)C(C(=O)C=C4[C@@H]5C[C@@](C)(C(=O)O)CC[C@]5(C)CC[C@]43C)[C@@]2(C)CC[C@@H]1OC(=O)CCC(=O)O` (stereo not given in full): the activity remaining is 120%. The result for `C=C1CC[C@H](O)C/C1=C/C=C1\CCC[C@]2(C)C([C@H](C)/C=C/[C@H](C)C(C)C)CC[C@@H]12` (stereo not given in full) reads 107%. As for `Cc1ccc(S(=O)(=O)NC(=O)NN2CC3CCCC3C2)cc1` (stereo not given), the activity remaining is 121%. Turning to `CC(=O)NCc1c(I)c(NC(C)=O)c(I)c(C(=O)O)c1I`, the activity remaining was 98.7%. The result for `CC1(C)O[C@H]2[C@H](O)C[C@](O)(C(N)=O)C[C@H]2O1` reads 109%. Turning to `S=P(N1CC1)(N1CC1)N1CC1`, the activity remaining was 89.8%. Take `CC(=O)Oc1ccc(C(c2ccc(OC(C)=O)cc2)c2ccccn2)cc1`: the activity remaining was 82.7%.

Consider `O=C(CC(=O)c1ccccc1)c1ccccc1`, for which the activity remaining was 101%. For `O=C(O)COCCN1CCN(C(c2ccccc2)c2ccc(Cl)cc2)CC1` (stereo not given), the activity remaining is 116%. For `CC(C)NCC(O)COc1ccc(CC(N)=O)cc1` (stereo not given), the activity remaining is 117%. For `CC(=O)O[C@]1(C)CC[C@@]23CC1C(C)(C)[C@@H]2CC[C@H]3C`, the activity remaining is 102%. In the case of `COc1cc(C(C)=O)cc(OC)c1O` it was 94.5%.
